NIH3T3 tox – NIH 3T3 cell cytotoxicity; Potency, µM (series often up to 96.7 µM), actives largely listed as inhibitors; AID 1345082; hit rate 4.3% among 94,000; NIH 3T3 viability, CellTiter-Glo ATP luminescence, 48-72 h; active = well fitted curve in the direction sought with a large enough effect; inconclusive = small, poorly fitted or top-dose-only effect, or another doubt; inactive = no such curve, though single readings can be large; an effect the other way counts as inactive or inconclusive; note: nearly all actives have a fitted effect of over 55% in size
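Luminescent ATP readout (CellTiter-Glo, 10 min RT) after 48 or 72 hr compound exposure of NIH 3T3 cells seeded at 400 cells/well in 1536-well format; quantitative HTS.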
HEK cytotox – cytotoxic compounds in HEK 293 cells. AID 1345083. hit rate 6.6% among 94,000. Potency, µM (titrated, usually from 115 µM), most hits filed as inhibitors. HEK 293 viability, ATP luminescence (CellTiter-Glo), 48-72 h; active = well fitted curve in the direction sought with a large enough effect; inconclusive = small, poorly fitted or top-dose-only effect, or another doubt; inactive = no such curve, though single readings can be large; an effect the other way counts as inactive or inconclusive; note: nearly all actives have a fitted effect of over 60% in size
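Luminescence from cellular ATP, measured with CellTiter-Glo, indicates HEK 293 viability. Cells plated at 250 cells/well are treated with compound for 48 or 72 hr at 37 degree Celsius before reagent addition.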
Luciferase inh – inhibitors of firefly (Photinus pyralis) luciferase; P08659; purified P. pyralis luciferase, luminescence, biochemical; Potency, µM (highest dose often 115 µM), usual class: inhibitors; hit rate 2.5% among 76,000; AID 1347043; active = well fitted curve in the direction sought with a large enough effect; inconclusive = small, poorly fitted or top-dose-only effect, or another doubt; inactive = no such curve, though single readings can be large; an effect the other way counts as inactive or inconclusive; note: nearly all actives have a fitted effect of over 65% in size
Target sequence (P08659 whole entry, looked up): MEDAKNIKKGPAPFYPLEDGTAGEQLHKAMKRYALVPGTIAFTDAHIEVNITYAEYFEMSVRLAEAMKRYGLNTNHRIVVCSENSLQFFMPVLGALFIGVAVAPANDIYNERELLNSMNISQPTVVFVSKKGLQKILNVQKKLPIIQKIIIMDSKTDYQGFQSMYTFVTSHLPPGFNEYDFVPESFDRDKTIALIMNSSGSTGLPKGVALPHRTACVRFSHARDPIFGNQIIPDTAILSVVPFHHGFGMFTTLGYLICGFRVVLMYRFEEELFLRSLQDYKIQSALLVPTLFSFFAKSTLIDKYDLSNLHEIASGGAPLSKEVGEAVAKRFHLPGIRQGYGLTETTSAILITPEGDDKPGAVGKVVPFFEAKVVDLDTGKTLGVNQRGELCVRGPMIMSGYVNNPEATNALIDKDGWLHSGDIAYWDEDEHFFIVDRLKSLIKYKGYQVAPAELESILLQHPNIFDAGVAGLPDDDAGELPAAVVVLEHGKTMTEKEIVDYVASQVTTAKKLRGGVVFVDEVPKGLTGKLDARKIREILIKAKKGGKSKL
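Biochemical qHTS: compound (6-point titration) added to 10uM D-luciferin plus 10uM ATP in Tris acetate pH 7.5 buffer with Mg, Tween-20 and BSA, then purified enzyme at 10nM; light output imaged.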
NPR1 antag – human Npr1 receptor antagonism; P16066; HEK293 hNpr1 GloSensor cGMP, ANP-stimulated luminescence; Potency, µM (doses to about 46.3 µM), usual class: inhibitors; hit rate 1.6% among 76,000; AID 1347048; note: nearly all actives have a fitted effect of over 60% in size
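HEK293 cells stably expressing human Npr1 and cGMP GloSensor pGS-40F, loaded 2 h with 2% GloSensor reagent, given compound 30 min at room temperature. Luminescence read before and 20 min after 0.1 nM hNppA.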
NPR1 antag cnf – confirmation of human Npr1 natriuretic peptide receptor antagonists. shares compounds with NPR1 antag. HEK293 hNpr1 cGMP GloSensor luminescence, ANP-stimulated. Potency, µM (top dose mostly 57.6 µM), actives largely listed as inhibitors. hit rate 76% among 1,400. AID 1347044; note: nearly all actives have a fitted effect of over 70% in size
NPR2 antag – hNpr2 antagonism, selectivity versus Npr1; AID 1347046; shares compounds with NPR1 antag; HEK293 hNpr2 GloSensor cGMP luminescence, CNP-stimulated; hit rate 67% among 1,400; Potency, µM (series often up to 57.6 µM), hits mostly inhibitors; note: nearly all actives have a fitted effect of over 70% in size
FLuc counter – FLuc enzyme inhibition, Npr1 counter-screen; shares compounds with NPR1 antag; purified FLuc enzyme, luminescence, Km substrate; Potency, µM (top dose mostly 57.6 µM), hits mostly inhibitors; hit rate 0.7% among 1,400; active = well fitted curve in the direction sought with a large enough effect; inconclusive = small, poorly fitted or top-dose-only effect, or another doubt; inactive = no such curve, though single readings can be large; an effect the other way counts as inactive or inconclusive
GloSensor ctrl – counter-screen for Npr1 antagonists: GloSensor control cell line. AID 1347051. shares compounds with NPR1 antag. hit rate 69% among 1,400. Potency, µM (top dose mostly 57.6 µM), actives largely listed as inhibitors. HEK293 GloSensor cGMP, SNP-stimulated, luminescence; note: nearly all actives have a fitted effect of over 70% in size
Of the large screens only hits and unclear results are named; the others gave an inactive call (follow-up assays come after a bar, where shown). An excerpt weighted towards active compounds, which were near 11% of everything screened. Unless noted, calls come from the whole dose curve.

CS(=O)(=O)N1CCC(OC2CCN(C(=O)Cc3c[nH]c4ccccc34)CC2)CC1	NPR1 antag inconclusive
CC1=NS(=O)(=O)N(C)C=C1C(=O)OCc1nc(Cc2ccc(C)cc2)no1	NPR1 antag 11µM | NPR1 antag cnf 22µM | NPR2 antag inconclusive | FLuc counter inactive | GloSensor ctrl 19µM
CCOc1ccccc1CNC(=O)[C@@]12CCCC[C@H]1N(CCOC)C(=O)CC2	NIH3T3 tox inconclusive, HEK cytotox inconclusive
O=C1NCc2ccccc2CC12CCCN2Cc1ccc(Br)cc1 (centres undefined)	NIH3T3 tox inconclusive, HEK cytotox inconclusive (no result: Luciferase inh, NPR1 antag) | NPR1 antag cnf inactive | NPR2 antag inactive | FLuc counter inactive | GloSensor ctrl inactive
O=C(CC1CCCCC1)N1CCC(c2noc(COc3ccc(F)cc3)n2)CC1	NIH3T3 tox inconclusive, HEK cytotox inconclusive, NPR1 antag 7.1µM | NPR1 antag cnf 12µM | NPR2 antag 14µM | FLuc counter inactive | GloSensor ctrl 14µM
N#Cc1cccnc1-c1ccc(C(=O)N2CCC(NC(=O)c3ccncc3)CC2)cc1	none (no result: Luciferase inh, NPR1 antag)
Cc1ccc([S+](=O)([O-])N2CCC[C@@H]2C(=O)N2CCC(N3CCOC3=O)CC2)cc1	none (no result: Luciferase inh, NPR1 antag)
O=C(Cn1nc2c(cc1=O)CCCC2)NCc1nc2ccccc2[nH]1	none
COc1ccccc1Nc1ncc2c(n1)CN(C(=O)c1ccccc1)CCN2	NIH3T3 tox inconclusive, HEK cytotox inconclusive, NPR1 antag 32µM | NPR1 antag cnf 40µM | NPR2 antag inconclusive | FLuc counter inactive | GloSensor ctrl 40µM
Cc1c(C(=O)N(C)Cc2cc(-c3cccnc3)no2)oc2c(F)cccc12	NIH3T3 tox inconclusive, HEK cytotox inconclusive, NPR1 antag inconclusive | NPR1 antag cnf inconclusive | NPR2 antag inactive | FLuc counter inactive | GloSensor ctrl inactive
FC(F)(F)Oc1cccc(CN2CCNc3cc(Nc4cccnc4)ncc3C2)c1	NIH3T3 tox inconclusive, HEK cytotox inconclusive, Luciferase inh inconclusive
O=C(Cc1c[nH]c2ncc(-c3ccccc3)cc12)N1CCCC1	NIH3T3 tox inconclusive, HEK cytotox inconclusive, NPR1 antag inconclusive | NPR1 antag cnf 28µM | NPR2 antag inconclusive | FLuc counter inconclusive | GloSensor ctrl inconclusive
O=C(Cc1ccccc1Cl)N1CCC(Cc2nc(-c3ccc(F)cc3)no2)CC1	NIH3T3 tox inconclusive, HEK cytotox inconclusive, NPR1 antag 16µM | NPR1 antag cnf 12µM | NPR2 antag 15µM | FLuc counter inactive | GloSensor ctrl 11µM
COc1ccc(F)cc1-c1cccc(C(=O)O)c1	none (no result: Luciferase inh, NPR1 antag)
COc1ccc2oc(CNC(=O)c3cc(CC(C)C)nn3C)nc2c1	HEK cytotox inconclusive, NPR1 antag 13µM | NPR1 antag cnf 17µM | NPR2 antag 17µM | FLuc counter inactive | GloSensor ctrl 15µM
O=C(CC1CCCCC1)N1CCC(n2cc(-c3nc(-c4ccccc4)no3)nn2)CC1	NIH3T3 tox inconclusive, HEK cytotox 28µM, NPR1 antag 11µM | NPR1 antag cnf 24µM | NPR2 antag 22µM | FLuc counter inactive | GloSensor ctrl 22µM
COc1ccc(C(=O)N2CCC(Cc3nc(-c4ccc(F)cc4)no3)CC2)cc1F	NIH3T3 tox inconclusive, HEK cytotox inconclusive, NPR1 antag 1.1µM | NPR1 antag cnf 1.1µM | NPR2 antag 1.7µM | FLuc counter inactive | GloSensor ctrl 1.1µM
COc1ccc(-n2nc3n(c2=O)CCN(Cc2cccn2C)C3)cc1	HEK cytotox inconclusive (no result: Luciferase inh, NPR1 antag) | NPR1 antag cnf inconclusive | NPR2 antag inconclusive | FLuc counter inconclusive | GloSensor ctrl inconclusive
COC(=O)c1cccc(C(=O)N2CCC(Cc3nc(-c4ccc(F)cc4)no3)CC2)c1	NIH3T3 tox inconclusive, HEK cytotox inconclusive, NPR1 antag 7.1µM | NPR1 antag cnf 6.1µM | NPR2 antag 6.9µM | FLuc counter inactive | GloSensor ctrl 5.4µM
Cc1ccc([S+](=O)([O-])N2CCC[C@@H]2C(=O)N2CCCC(c3nc4ccncc4[nH]3)C2)cc1 (some centres undefined)	none (no result: Luciferase inh, NPR1 antag)
Cc1cc(OC2CN(Cc3ccc(C#N)cc3)C2)ccc1F	NIH3T3 tox inconclusive, HEK cytotox inconclusive, NPR1 antag inconclusive
CN(Cc1noc(C2CCCC2)n1)c1cc(C2CC(O)C2)ncn1 (centres undefined)	NIH3T3 tox inconclusive, NPR1 antag inconclusive | NPR1 antag cnf 22µM | NPR2 antag inconclusive | FLuc counter inactive | GloSensor ctrl 22µM
CC(C)c1nc(-c2ccc(OC3CCN(C(=O)c4cc(F)ccc4F)C3)cc2)no1 (centres undefined)	NIH3T3 tox inconclusive, HEK cytotox 20µM, NPR1 antag 11µM | NPR1 antag cnf 11µM | NPR2 antag 14µM | FLuc counter inactive | GloSensor ctrl 11µM
CC1=NS(=O)(=O)N(C)C=C1C(=O)OCc1nc(C2CCCCC2)no1	NIH3T3 tox inconclusive, NPR1 antag 13µM | NPR1 antag cnf 22µM | NPR2 antag inconclusive | FLuc counter inactive | GloSensor ctrl 17µM
COc1cc(OC)cc(C(=O)N2CCC(Cc3nc(-c4ccc(F)cc4)no3)CC2)c1	NIH3T3 tox inconclusive, HEK cytotox 32µM, NPR1 antag 13µM | NPR1 antag cnf 15µM | NPR2 antag 22µM | FLuc counter inactive | GloSensor ctrl 15µM
O=C(Nc1cccc(F)c1)C1CCN(C(=O)c2ncn3c2COC(c2ccc(F)cc2)C3)CC1 (centres undefined)	HEK cytotox inconclusive, NPR1 antag inconclusive | NPR1 antag cnf inconclusive | NPR2 antag inactive | FLuc counter inactive | GloSensor ctrl inconclusive
CC1=NS(=O)(=O)N(C)C=C1C(=O)OCc1nc(-c2ccc(Br)cc2)no1	NIH3T3 tox inconclusive, HEK cytotox inconclusive, NPR1 antag 10µM | NPR1 antag cnf 11µM | NPR2 antag 14µM | FLuc counter inactive | GloSensor ctrl 11µM
COc1ccc(-c2noc(CC3CCN(C(=O)c4cc(F)cc(F)c4)CC3)n2)cc1	NIH3T3 tox inconclusive, HEK cytotox inconclusive, NPR1 antag 6.3µM | NPR1 antag cnf 5.4µM | NPR2 antag 6.1µM | FLuc counter inactive | GloSensor ctrl 5.4µM
CSCc1nc(CNc2nc(C3CCCC3)nc3c2cnn3C)cs1	NIH3T3 tox inconclusive, HEK cytotox 25µM, NPR1 antag 8.9µM | NPR1 antag cnf 15µM | NPR2 antag 19µM | FLuc counter inactive | GloSensor ctrl 12µM
CCS(=O)(=O)N1CCC(c2ncc(C)n2C(C)C)C1 (centres undefined)	none

Screening data from PubChem.
